± gives the standard deviation.
Legend:
Settings in all cases: modulator concentration 10 µM
[1] = test system: RAW-Dual (murine macrophage reporter line); assay: NF-kB reporter (SEAP) activity fold change vs agonist alone; higher = enhanced NF-kB activity
Summary of the method: (§1)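 RAW-Dual murine macrophage reporter cells were seeded at 50 000 per well in 384-well plates and pre-incubated 1 hour at 37 °C with compound pin-transferred to 10 μM final. After 1 hour, a PRR agonist was added and cells incubated overnight. Supernatant NF-κB (SEAP, QUANTI-Blue, 620 nm absorbance) and IRF (Lucia luciferase, QUANTI-Luc, luminescence) signals were divided by the mean agonist-only control on the same plate to give fold change. Two replicate plates were averaged, with errors by propagation.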

[2] = test system: RAW-Dual (murine macrophage reporter line); assay: IRF reporter (Lucia luciferase) activity fold change vs agonist alone; higher = enhanced IRF activity
Summary of the method: as §1

[3] = test system: RAW-Dual (murine macrophage reporter line); assay: viability score (confluency relative to resting cells, overnight) (fraction); higher = more viable, active = viable (0.7 or more)
Summary of the method: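 RAW-Dual macrophages in 384-well plates were incubated overnight with compound, final concentration 10 μM. Confluency images from IncuCyte were processed in IncuCyte software into two masks covering all imaged wells. The viability score is each well's confluency relative to resting cells, and a compound met the cutoff when both masks exceeded 70% of resting cells.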

[4] = agonist: CpG ODN 1826 0.5 ug/mL

| Compound | NF-kB reporter [1, 4] | NF-kB reporter ([1]; agonist: LPS 0.1 ug/mL) | NF-kB reporter ([1]; agonist: MPLA […]) | IRF reporter ([2]; agonist: 3'3'-cGAMP 10 ug/mL) | IRF reporter ([2]; agonist: LPS 0.1 ug/mL) | IRF reporter ([2]; agonist: MPLA […]) | viability score [3] |
| --- | --- | --- | --- | --- | --- | --- | --- |
| CC1CC(C)CN(C(=O)CSc2nnc(Cc3ccccc3)o2)C1 (configuration not stated) | 0.917 ± 0.048 | 1.06 ± 0.091 | 0.879 ± 0.11 | 1.01 ± 0.071 | 0.944 ± 0.093 | 0.858 ± 0.34 | 0.981 (active) |
| O=c1sn(-c2cccc3ccccc23)c(=O)n1Cc1ccccc1 | 0.647 ± 0.1 | 0.501 ± 0.15 | 0.653 ± 0.044 | 0.473 ± 0.016 | 0.441 ± 0.14 | 0.81 ± 0.12 | 0.181 (inactive) |
| COc1cc(Br)c(C=C(C#N)c2nn(-c3ccccc3)c(N)c2C#N)cc1OC | 1.25 ± 0.1 | 1.09 ± 0.08 | 1.07 ± 0.1 | 0.936 ± 0.025 | 1.25 ± 0.24 | 1.18 ± 0.25 | 1.01 (active) |
| CCCCC(=O)N(Cc1ccc(-c2ccccc2-c2nnn[nH]2)cc1)[C@H](C(=O)O)C(C)C [Prestw-1735] | 1.14 ± 0.14 | 0.992 ± 0.075 | 1.05 ± 0.029 | 0.687 ± 0.03 | 0.705 ± 0.04 | 0.645 ± 0.071 | 0.998 (active) |
| Cc1cc(OC2CN(C(=O)Cn3nnc4ccccc43)C2)cc(=O)n1C1CC1 | 1.14 ± 0.08 | 1.05 ± 0.11 | 1.02 ± 0.044 | 0.97 ± 0.044 | 0.99 ± 0.07 | 0.973 ± 0.15 | 0.997 (active) |
| O=C(COc1cccc2ccccc12)NCc1ccncc1 | 0.804 ± 0.069 | 1.1 ± 0.06 | 1.02 ± 0.12 | 0.981 ± 0.052 | 1.34 ± 0.12 | 1.06 ± 0.098 | 1.01 (active) |

Source: the supplement of paper PMC10646978
